Screening results: PubChem BioAssay, ICCB-Longwood Screening Facility, Harvard Medical School
Sa RN4220 lethal: S. aureus RN4220 growth inhibition | OD600, 16 h | inhibition, % (concentration not given with the values) | actives 0.33% (n = 330,000); in the data active means inhibition above about 85%;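 further: plate controls were untreated cells for no effect and reference antibiotic for full effect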
Mtb hypoxia inh: Mtb hypoxia fluorescent reporter inhibition; M. tuberculosis hypoxia-regulated fluorescent reporter, fluorescence; fluorescence inhibition, % (no concentration beside the values); actives 0.1% (n = 300,000); AID 1159583; in the data active means fluorescence inhibition mostly above about 23%, no sharp cut-off; inactive means mostly below about 17%
Sa ugtP lethal: compounds lethal to S. aureus RN4220 ugtP deletion mutant | actives 0.54% (n = 330,000) | OD600 growth, 16 h | AID 1259309 | growth inhibition, % (test concentration not listed); in the data active means growth inhibition above about 68%;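 further: plate controls were untreated wells for no effect and antibiotic for full effect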
* hit, by the source's call; . = no result shown. An excerpt weighted towards active compounds, which were near 0.68% of everything screened.

SMILES	Sa RN4220 lethal	Mtb hypoxia inh	Sa ugtP lethal
Cc1cc(C)nc(NC(N)=NC(C)c2ccccc2)n1 (stereo not given)	6	24	94*
COc1ccc(CNc2nc3nc(C)c(Cl)c(=O)n3[nH]2)cc1	3	23*	10
CC1CN(C(C)CO)C(=O)c2cc(NC(=O)Cc3ccccc3)ccc2OC1CN(C)C(=O)Nc1ccccc1 (stereo not given)	3	11	-2
CCCCN1C(Nc2ccccc2)=NCC1Cc1ccccc1 (stereo not given)	0	9	5
COc1ccc(S(=O)(=O)Nc2ccc3c(c2)CC(=O)N(C(C)CO)CC(C)C(CN(C)C(=O)Nc2ccc4c(c2)OCO4)O3)cc1 (stereo not given)	8	-2	8
CCN1C(=NCCOC)NC(CCc2ccccc2)C(C(=O)OC)C1C (stereo not given)	3	8	-7
CC1CCC(C(C)C)C(OC(=O)C[n+]2cccc(C(N)=O)c2)C1 (stereo not given)	0	.	-1
CCC(=NNC(=O)c1c(C)nc2ccccn12)c1ccc(Cl)cc1	-2	-2	4
Cc1ccc(C(=O)OCC(=O)NC2CCCC(C)C2C)cc1S(=O)(=O)N1CCCCC1 (stereo not given)	2	24*	-4
CC1C(NC(=O)C(=NOC(C)(C)C(=O)O)c2csc(N)n2)C(=O)N1S(=O)(=O)O (stereo not given)	8	3	4
O=C(COc1ccc(Cl)cc1Cl)Nc1ccc(C(=O)Nc2ccccc2C(=O)O)cc1	-2	22	14
O=C1NC(=O)C(=Cc2ccc(Cl)cc2Cl)S1	91*	7	93*
NCCCCC(C(=O)N1CCNCC1)n1cc(CN)nn1 (stereo not given)	3	3	-3
CCN(CC)c1ccc(/C=C/c2ccc3ccc(OC)cc3[n+]2CC)cc1	100*	.	99*
CN(C)C1=NCC(Cc2ccccc2)N1CCC1CCCC1 (stereo not given)	4	20	3
COc1ccc(C=NNC(=O)c2cc(O)c(O)c(O)c2)cc1COc1ccc(C(=O)OCC(C)C)cc1	26	5	99*
CCOC(=O)c1sc(NC(=O)c2cccs2)cc1C	-14	4	6
Cn1c(SCC(=O)NN=C/C=C\c2ccccc2[N+](=O)[O-])nc2ccccc21	6	1	-1
COc1cccc(C(=O)NC(=S)Nc2ccccc2N2CCCCC2)c1	-7	-4	89*
COC(=O)C1=C(C)N(Cc2ccccc2)C(=NCc2ccccc2)NC1c1cccc(F)c1 (stereo not given)	-3	-8	-7
CC1CNC(=O)C(=O)N1CC(Cc1ccc(O)cc1)NC(=O)CC12CC3CC(CC(C3)C1)C2 (stereo not given)	4	4	-1
COc1ccc(C2CC(=O)C=C(c3cccc4c3Oc3ccccc3S4)C2)cc1 (stereo not given)	-1	8	11
COC1C=CO[C@@]2(C)Oc3c(C)c(O)c4c(O)c(c(C=NN5CCN(C)CC5)c(O)c4c3C2=O)NC(=O)C(C)=CC=CC(C)C(O)C(C)C(O)C(C)C(OC(C)=O)C1C (stereo not given in full)	98*	.	97*
CCN1CCN(c2ccc(S(=O)(=O)N3CCCCC3)cc2NC(=O)c2ccc([N+](=O)[O-])o2)CC1	10	6	3
Cc1ccc(S(=O)(=O)N2[C@@H](c3ccc(Br)cc3)C(C(=O)O)=CC[C@H]2c2ccc(C(C)C)cc2)cc1	5	-1	80
SMILES	Sa RN4220 lethal	Mtb hypoxia inh	Sa ugtP lethal
CCCCOc1ccc(Cc2c(Cl)nc(SC)nc2N2CCOCC2)cc1	-2	8	92*
C#CCNC(=O)C1=CC(C)C(CCCO)C(OCC)O1 (stereo not given)	6	13	1
Cc1ccc(C)c2c1cc(C)c1nnc(SCC(=O)N3CCCc4ccccc43)n12	1	-2	7
Clc1ccc2c(NN=Cc3cccnc3)ccnc2c1	3	-5	9
OC(CNCCC1C=Nc2ccccc21)Cn1c2ccc(Cl)cc2c2cc(Cl)ccc21 (stereo not given)	100*	-3	101*
COCCN=C1OC(=O)N2C(=O)C3=C4C(CC5C(=O)N(c6ccccc6)C(=O)C5C4[C@@]12Cc1ccccc1)C1C(=O)N(c2ccccc2)C(=O)C1C3C (stereo not given in full)	1	17	-1
CCCCN(C)S(=O)(=O)c1ccc(C(=O)Nc2nnc(-c3cccs3)o2)cc1	104*	.	97*
COc1ccc(C(=O)Nc2sc3c(c2C#N)CCN(C(C)=O)C3)cc1	3	8	2
O=C1NC(=S)SC1=Cc1ccc(Cl)cc1	95*	-3	99*
CN(C)C(=O)C1CC1C(NC(=O)OCc1ccccc1)c1ccccc1 (stereo not given)	1	8	-3
CCCCCCCC(=O)NNC(=O)Cc1ccccc1	1	3	-2
C#CCOCCOCCOCCNc1nc(N2CCN(C(=O)C(CCCCN)n3cc(CCC(=O)O)nn3)CC2)nc(N2CCN(C(=O)C(C(C)CC)n3cc(CCCN=C(N)N)nn3)CC2)n1 (stereo not given)	3	9	4
CCOC(=O)CC1c2cc(F)ccc2S(=O)(=O)N1C1CCCC1 (stereo not given)	1	9	2
